Bioassay records deposited in PubChem by National Center for Advancing Translational Sciences (NCATS).
Hits are enriched below; roughly 4% of the tested compounds scored in any of these assays.
TRHR agonist – qHTS for Small Molecule Agonists and Allosteric Enhancers of Human TRH Receptor: Primary Screen for Agonists; Thyrotropin-releasing hormone receptor (Homo sapiens), P34981; actives 0.18% (n = 360,000); TRHR cells, calcium flux fluo-8, FDSS agonist mode; activation, % at 2 µM; note: 0% is about no effect
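Read-out: compound-evoked intracellular calcium rise in TRHR cells, fluo-8 dye, kinetic FDSS fluorescence at 1 s/cycle following a 10-cycle baseline. Cells cultured overnight before dye loading (30 min–1.5 h, RT).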
D1 agonist – Allosteric Agonists of the Human D1 Dopamine Receptor: qHTS; activation, % at 2 µM; HEK293 T-REx D1 cells, calcium flux, agonist mode; actives 1% (n = 360,000); AID 504660, 2011; D(1A) dopamine receptor (Homo sapiens), P21728; note: 0% is about no effect
Target sequence (P21728 whole entry, looked up): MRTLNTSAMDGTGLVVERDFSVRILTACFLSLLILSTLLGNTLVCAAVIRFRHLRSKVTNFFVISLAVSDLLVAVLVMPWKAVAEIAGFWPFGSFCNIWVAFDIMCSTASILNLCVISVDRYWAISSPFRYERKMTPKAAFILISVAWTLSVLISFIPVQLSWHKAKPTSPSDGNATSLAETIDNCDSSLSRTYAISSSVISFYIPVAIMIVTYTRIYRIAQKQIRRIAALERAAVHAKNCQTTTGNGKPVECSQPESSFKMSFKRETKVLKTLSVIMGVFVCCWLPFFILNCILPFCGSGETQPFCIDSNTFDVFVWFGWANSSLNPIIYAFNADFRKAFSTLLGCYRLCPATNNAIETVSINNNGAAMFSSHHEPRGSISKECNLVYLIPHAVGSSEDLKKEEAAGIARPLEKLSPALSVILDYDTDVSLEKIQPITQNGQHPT
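Agonism was scored from calcium flux recorded over 180 s (1 read/s) after pintool compound addition, following a 10-cycle baseline. Cells were inducible force-coupled HEK293 TREx D1, plated overnight at 30 C and loaded with no-wash calcium dye.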
D1 potentiator – Potentiators of Human D1 Dopamine Receptor: qHTS; D(1A) dopamine receptor (Homo sapiens), P21728; HEK293 TREx D1 cells, calcium flux, dopamine EC20 potentiation; potentiation, % at 10 µM; actives 0.036% (n = 360,000); in the data active = potentiation above about 30%; note: 0% is about no effect
GRP78 ERSR act – qHTS for Inducers of the Endoplasmic Reticulum Stress Response (ERSR) in Human Glioma: qHTS. U87-MG GRP78 promoter luciferase reporter, 16 h. Potency, µM, inactives show at the highest dose activation, actives largely listed as activators. actives 0.02% (n = 420,000); active = well fitted activation curve with a large enough effect; inconclusive = small, poorly fitted or top-dose-only effect; inactive = no such curve, though single readings can be large or run the other way; note: potency is the fitted concentration of half-maximal effect; series mostly up to about 76 µM; % of control where 0% means no effect; nearly all actives have a fitted effect of over 35% in size
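ERSR induction read as luciferase luminescence (Bright-Glo, 10 min at room temperature) in stably transfected human U87-MG glioma cells exposed to compounds for 16 h, using GRP78 as sensor.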
TRHR PAM – qHTS for Small Molecule Agonists and Allosteric Enhancers of Human TRH Receptor: Primary Screen for Enhancers; Thyrotropin-releasing hormone receptor (Homo sapiens), P34981; TRHR cells, fluo-8 calcium fluorescence, EC20 TRH enhancement; AID 493056, 2011; enhancement, % at 2 µM; actives 0.66% (n = 360,000); in the data active = enhancement above about 30%; note: 0% is about no effect
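TRHR-expressing cells loaded with fluo-8 calcium dye were read kinetically (ex 480/em 530) during compound addition, then stimulated with an EC20 of TRH (10 nM final). Enhancement of the Gq-mediated intracellular calcium response was scored.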
D1 antagonist – Antagonist of Human D 1 Dopamine Receptor: qHTS. D(1A) dopamine receptor (Homo sapiens), P21728. HEK293 TREx D1 cells, calcium flux, dopamine EC80; stronger effect = lower value. activity change, negative = inhibition, % at 10 µM. actives 3.2% (n = 360,000); in the data active = activity change below about -30%; note: % is set by controls: 0 for no effect and ±100 for the full control effect
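Calcium flux readout: force-coupled, inducible Hek293 Trex D1 line, cells induced overnight at 30 C with tetracycline, dye-loaded 30–90 min at RT. Antagonism scored against EC80 dopamine challenge given 180 s after compound.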
* hit, by the source's call; ? = inconclusive; nt = no result given. Cut-off read from the data, not from the text of the source, unless noted: active = activation above about 30%; inactive = the rest.

SMILES	TRHR agonist	D1 agonist	D1 potentiator	GRP78 ERSR act	TRHR PAM	D1 antagonist
C=CCNC(=O)Cn1nc(-c2ccccc2)ccc1=O	1	0	0	-1%	3	-24
C=CCN1C(=O)/C(=C/c2ccc(OC(C)=O)c(OCC)c2[N+](=O)[O-])SC1=S	4	30	-7	0%	-2	-31*
Cc1ccc(S(=O)(=O)NCC2CCC(C(=O)NCc3cccs3)CC2)cc1 (configuration not stated)	-2	4	-6	-6%	-1	-6
c1ccc2c(c1)ncn2CCCOc1ccc2c(c1)CCC2	-1	1	-4	8%	5	-13
COc1ccc(C2(C)NC(=O)N(CC(=O)c3cc(C)n(C4CC4)c3C)C2=O)cc1 (configuration not stated)	12	64*	-3	0%	4	-9
CCCCN(CC)CCCNC(=O)c1ccc2c(c1)NC(=O)CN2C	0	-2	-1	-1%	-5	2
CN(c1ccc(C(=O)Nc2ccccc2C(=O)N2CCCC2)cc1)S(C)(=O)=O	0	1	-7	-4%	16	-31*
CCCCC[n+]1ccn(-c2nc3ccccc3nc2[N-]S(=O)(=O)c2ccccc2)c1	1	0	0	0%	-3	-2
COc1ccc2nc(SCC(=O)NC(C)C)[nH]c2c1	-1	5	8	1%	-2	11
CCN(CC)CCCN(Cc1cc2cc3c(cc2[nH]c1=O)OCCO3)C(=O)Nc1ccc(F)cc1	-1	2	-2	-1%	32*	23
CCN(Cc1cccs1)C(=O)CN1C(=O)NC(c2ccccc2)(c2ccccc2)C1=O	1	1	0	-3%	35*	-3
c1ccc(Cc2noc(CN3CCN(C4CCc5ccccc5C4)CC3)n2)cc1 (configuration not stated)	0	32*	5	-3%	-1	1
CCNc1nc(NCC)n2c(SCc3nc4ccccc4c(=O)[nH]3)nnc2n1	0	-3	-3	-4%	3	10
CN(C)S(=O)(=O)c1ccc2oc(SCC(=O)c3c(N)n(C4CC4)c(=O)[nH]c3=O)nc2c1	0	4	-1	-4%	15	-9
O=C1NC(c2ccc(Br)cc2)Nc2ccccc21 (configuration not stated)	0	-2	-4	-2%	0	-32*
CCCCC1CCCC12NC(=O)NC2=O (configuration not stated)	-1	4	-2	-6%	9	11
COc1ccc(Br)cc1S(=O)(=O)Nc1ncccc1C	-2	3	-6	-1%	12	-3
CC(CCn1cccn1)NC(=O)c1cc(COc2ccc(F)cc2Cl)on1 (configuration not stated)	1	3	3	2%	-3	0
C/C=C/c1ccc(OCCn2nnc3ccccc32)c(OC)c1	-1	11	-2	7%	0	-9
CCOc1ccc(NC(=S)N2CCN(S(=O)(=O)c3ccc(C)cc3)CC2)cc1	0	5	-6	-2%	-4	-4
COc1ccccc1NC(=O)CSc1nc2ccccc2c(=O)n1C	-1	17	41*	-8%	-7	-34*
COc1ccccc1N1CCN(C(=O)c2cc(C)oc2C)CC1	0	3	7	-2%	-2	-5
CCOC(=O)C1CCCN(S(=O)(=O)Cc2ccccc2Cl)C1 (configuration not stated)	0	2	-8	-5%	-9	-31*
Cc1ccccc1NC(=O)CCNC(=O)Cn1ccc2ccccc2c1=O	0	3	1	-2%	0	-35*
COC(=O)CCCC1=CC2=CC(=O)C(C)(OC(=O)c3cccs3)C(=O)C2=CN1CCCCO (configuration not stated)	0	5	-3	-4%	-4	11
SMILES	TRHR agonist	D1 agonist	D1 potentiator	GRP78 ERSR act	TRHR PAM	D1 antagonist
Cc1nc(-c2coc3cc(O)c(C)cc3c2=O)cs1	1	-2	-1	-11%	-7	-51*
COC(=O)c1c(NC(=O)C2CC=CCC2C(=O)O)sc2c1CCCCC2 (configuration not stated)	0	5	-1	-1%	31*	-10
CCCN1C=CC(=C/C=C(\C#N)C(=O)OCC)C=C1	58*	33*	0	nt	6	-7
CC(=O)Nc1ccc(C(=O)Nc2ccc3c(c2)OCCO3)cc1	-1	2	4	-4%	0	4
CC(C)(C)NC(=O)C1N(c2cccnc2)C(=O)C2C(C(=O)Nc3ccccc3)C3(C)C=CC21O3 (configuration not stated)	1	2	0	-9%	2	9
COc1ccccc1N1CCN(C(=O)CN(c2cc(C)cc(C)c2)S(C)(=O)=O)CC1	-1	0	1	-1%	-7	-4
Cc1ccc(-c2cc(C(F)(F)F)n3nc(C(=O)Nc4sc5c(c4C#N)CCC(C)C5)cc3n2)cc1 (configuration not stated)	2	0	-6	0%	2	-37*
O=C(NCCNc1nccc(C(F)(F)F)n1)c1cccc(C(F)(F)F)c1	-1	8	1	-3%	-2	-34*
COCCn1c(-c2ccco2)csc1=Nc1cccnc1	0	1	1	-2%	-2	6
Cc1cccc(-c2nc3c(cnn3-c3ccccc3)c(=O)n2-c2ccc(Cl)cc2)c1	1	6	-3	-2%	-5	-36*
Cc1ccc(NC(=O)C2CCCN(c3ncnc4onc(C)c34)C2)c(Cl)c1 (configuration not stated)	0	14	-8	-1%	-8	-54*
CCOC(=O)c1oc2cc(C)cc(C)c2c1C	0	0	-9	0%	-2	-12
COc1cc(CCC(=O)OCC(=O)c2ccc[nH]2)cc(OC)c1OC	0	6	nt	-3%	5	-42*
CC(=O)c1c(C)[nH]c(C(=O)Nc2cccc3ccccc23)c1C	0	10	-10	-3%	-4	-33*
COc1ccc(CNC(=O)C2CCC(CNS(=O)(=O)c3cccc4nsnc34)CC2)cc1 (configuration not stated)	0	3	-4	-6%	0	-46*
O=C(CSCc1nc2cccnc2n1C1CCCCC1)NCc1cccc(Cl)c1	-1	2	-2	-4%	0	-10
CC(C)[C@H](NC(=O)N1CC(=O)Nc2ccccc21)C(=O)N[C@H](C(=O)O)c1ccccc1	0	4	-4	-7%	30*	9
